Consider 60 compounds from PubChem BioAssay AID1347165 (National Center for Advancing Translational Sciences (NCATS), 2019).

In all, about 220,000 compounds went through this assay and about 5,700 (2.6%) were called active. Not shown: some 18% with an inconclusive outcome. The call rests on the fitted dose curve; in most records, active means well fitted inhibition curve with a large enough effect; inconclusive means small, poorly fitted or top-dose-only effect; inactive means no such curve, though single readings can be large or run the other way. The list comes from a sample in which actives are over-represented; it also holds similar structures and randomly drawn compounds. Where a call stands in place of a potency, no number is given.
Potency means the concentration at half of the fitted maximal effect.

Chain of Lysine-specific demethylase 5B (Homo sapiens) (Q9UGL1 whole entry, looked up): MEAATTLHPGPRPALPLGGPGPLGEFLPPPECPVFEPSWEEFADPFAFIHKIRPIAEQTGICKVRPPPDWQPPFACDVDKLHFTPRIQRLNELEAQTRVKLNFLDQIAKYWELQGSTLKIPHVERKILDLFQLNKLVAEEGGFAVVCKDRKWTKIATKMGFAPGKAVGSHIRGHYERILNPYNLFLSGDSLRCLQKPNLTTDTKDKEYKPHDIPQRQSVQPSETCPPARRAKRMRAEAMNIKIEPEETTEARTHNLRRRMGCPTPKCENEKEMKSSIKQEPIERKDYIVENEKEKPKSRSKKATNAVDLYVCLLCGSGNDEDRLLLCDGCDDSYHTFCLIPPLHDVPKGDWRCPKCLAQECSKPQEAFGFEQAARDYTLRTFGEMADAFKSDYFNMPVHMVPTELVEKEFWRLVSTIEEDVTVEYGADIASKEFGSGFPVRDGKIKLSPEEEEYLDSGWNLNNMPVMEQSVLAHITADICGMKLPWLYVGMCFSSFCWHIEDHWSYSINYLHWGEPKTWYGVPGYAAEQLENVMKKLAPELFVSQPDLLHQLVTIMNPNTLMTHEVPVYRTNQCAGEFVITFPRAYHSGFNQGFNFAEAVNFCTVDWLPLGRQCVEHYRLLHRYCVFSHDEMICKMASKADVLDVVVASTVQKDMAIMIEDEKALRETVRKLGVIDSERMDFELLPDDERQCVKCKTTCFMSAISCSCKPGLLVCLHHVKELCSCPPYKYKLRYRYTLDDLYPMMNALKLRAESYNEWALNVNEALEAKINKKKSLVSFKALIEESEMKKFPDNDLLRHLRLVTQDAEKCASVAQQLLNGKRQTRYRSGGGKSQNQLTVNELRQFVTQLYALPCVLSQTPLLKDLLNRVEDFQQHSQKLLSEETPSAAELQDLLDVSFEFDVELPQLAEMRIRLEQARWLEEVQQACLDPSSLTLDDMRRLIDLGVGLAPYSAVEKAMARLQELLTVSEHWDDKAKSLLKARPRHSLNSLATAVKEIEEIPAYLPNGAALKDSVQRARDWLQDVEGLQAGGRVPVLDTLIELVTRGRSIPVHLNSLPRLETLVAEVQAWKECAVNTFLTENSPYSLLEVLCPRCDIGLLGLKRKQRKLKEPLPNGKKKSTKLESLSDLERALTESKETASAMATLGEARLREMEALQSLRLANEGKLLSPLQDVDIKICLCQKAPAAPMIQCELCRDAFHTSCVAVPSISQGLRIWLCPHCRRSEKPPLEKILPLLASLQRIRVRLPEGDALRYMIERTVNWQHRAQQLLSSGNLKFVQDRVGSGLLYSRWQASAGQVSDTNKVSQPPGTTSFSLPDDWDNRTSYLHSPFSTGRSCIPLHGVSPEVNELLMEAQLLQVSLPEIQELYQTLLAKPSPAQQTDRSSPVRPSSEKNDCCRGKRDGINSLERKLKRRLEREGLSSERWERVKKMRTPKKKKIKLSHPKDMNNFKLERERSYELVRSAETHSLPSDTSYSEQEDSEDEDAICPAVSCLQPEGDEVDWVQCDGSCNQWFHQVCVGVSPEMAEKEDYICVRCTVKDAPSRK

This assay has as its target Lysine-specific demethylase 5B (Homo sapiens) (UniProt Q9UGL1). As to the kind of experiment: Primary screen for KDM5B Histone Demethylases FDH-coupled qHTS. Further: nearly all actives have a fitted effect of over 70% in size. The following applies: FDH-coupled NADH fluorescence (FDH is formaldehyde dehydrogenase); series mostly up to 57.7 µM. In outline: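 KDM5BΔAP (200 nM final) in 50 mM HEPES pH 7.5, 0.01% Tween-20 was preincubated 10 min at RT with compound over a concentration range. Substrate mix (H3K4me3 12.5 µM, α-KG 25 µM, Fe²⁺, ascorbate, NAD⁺, FDH) was added, and NADH fluorescence change over 30 min gave dose-response curves.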
In general terms: In qHTS, concentration-response curves come from the screen itself.
For `Cc1ccc2ncc([N+](=O)[O-])cc2c1`, the Potency entry was “inactive”.
The same measure for `CCn1cc(C(=O)N2C[C@@H](COCC3CC3)[C@H](c3ccccn3)C2)cn1`: “inactive”; for `CSc1ncc(C(=O)NCCCc2ccccc2)c(C)n1`: “inactive”.
For `COc1ccc(-c2nc(C(C)C)nc3c2CN(C(=O)c2ccccc2F)CC3)cc1`, the Potency entry is “inactive”.
For `COCc1nnc(NC(=O)C2c3ccccc3C(=O)N(C3CCCC3)C23CCCC3)s1` (stereo not given) the value was “inactive”.
For `Cc1nn2c(c1-c1ccccc1-c1ccccc1)N(C(=O)CN1CCOCC1)CCC2` the value was “inactive”; for `O=C(c1cnc[nH]1)N1C[C@@H](COCC2CC2)[C@H](c2ccccn2)C1`, “inactive”.
As for `COc1ccc(OC)c(NC(=O)c2nc3ccccc3nc2N2CCCC2)c1`, the Potency entry was “inactive”.
The same measure for `Cc1ccc(S(=O)(=O)NCCC(=O)Nc2cccc(S(N)(=O)=O)c2)cc1C`: “inactive”; for `Cc1ncc(CO)c2cc(-c3nc(-c4ccccc4F)no3)c(=O)oc12`: “inactive”.
Consider `O=c1oc2ccccc2c(N2CCCC2)c1NS(=O)(=O)c1cccc(F)c1`, for which the Potency result was “inactive”.
The same measure for `COC(=O)CC(NC(=O)c1nn(C)c(=O)c2ccccc12)c1ccccc1` (stereo not given): “inactive”; for `CN(CC(=O)N1CCCC1)c1nc(-c2cccs2)nc2ccccc12`: “inactive”.
As to `O=C(NC1CCN(c2cc(-c3ccccc3)[nH]n2)CC1)c1cccs1`, the Potency result was “inactive”.
For `O=C(c1ccc(F)cc1)N1CCN(c2cc(-c3ccc(F)cc3)[nH]n2)CC1` the value was “inactive”.
For `COCCSCC(=O)N1CCOC(C)(C)C1` the value was “inactive”; for `C/C=C/c1ccc(OCC(=O)N2CCN(S(=O)(=O)c3ccccc3)CC2)c(OC)c1`, “inactive”.
For `O=C(NCC1Cn2cccc2C(=O)N1Cc1ccccc1)c1ccc(F)cc1` (stereo not given) the value was “inactive”; for `COc1cccc(Cn2c(SCc3ccc(C(=O)N4CCCCC4)cc3)nc3ccncc32)c1`, “inactive”.
With `COc1cccc(OCCN(C)Cc2cn(-c3ccccc3)nn2)c1`, the Potency entry is “inactive”.
The same measure for `Cc1cc2c(s1)CCCCCCCCCC/C2=N\Nc1ccc([N+](=O)[O-])cc1`: “inactive”; for `O=c1[nH]c(C2CCN(Cc3ccccc3)CC2)nc2ccc(F)cc12`: “inactive”.
For `O=C(Cc1ccccc1Cl)N1CCN(c2ncnc3nc[nH]c23)CC1` the value was “inactive”.
With `COc1ccc(CNC(=O)N[C@@H]2CN(c3ccncn3)C[C@H]2CN(C)C)cc1`, the Potency entry is “inactive”.
Take `COCC(=O)N[C@H]1C[C@H]2C(=O)Nc3ccc(/C=C/c4ccc(OC)cc4)cc3C(=O)N2C1`: the Potency is 28.2 µM (active).
For `COc1ccc(-c2ccc3ncc(Nc4ccc(C(F)(F)F)cc4)n3n2)cn1` the value was “inactive”; for `Cc1ccc(NC(=O)c2cn3c4c(ccc(Cl)c4c2=O)OC(C)C3)cc1C` (stereo not given), “inactive”; for `O=C(NCc1ccc(F)cc1)c1nc(-c2ccccc2)c2ccccn12`, 28.2 µM (active).
The same measure for `CN(Cc1cccs1)C(=O)Cc1c[nH]c2ccccc12`: “inactive”; for `CCOc1ccc(CC(=O)NC2CCN(c3cc(-c4ccc(F)cc4)[nH]n3)CC2)cc1OCC`: “inactive”.
For `O=C(Cc1ccc(Cl)cc1)N1CCc2c(nc3cc[nH]n3c2=O)C1` the value was 31.6 µM (active); for `O=C(c1cccnc1)N1CCC2(CCCN(C3CCOCC3)C2=O)C1` (stereo not given), “inactive”.
For `Cc1nccnc1N1CCC(c2nnc(CN3CCCC3)n2C)CC1`, the Potency result was “inactive”.
The same measure for `COc1ccc(-c2ocnc2C(=O)Nc2cccc(Cl)c2)cc1`: “inactive”.
For `Cc1cccc(OC(C)C(=O)Nc2cc(-c3ccc(F)c(F)c3)no2)c1C` (stereo not given) the value was “inactive”; for `Cc1cccc(C(=O)N2CCCN(c3nnc4ccccn34)CC2)c1`, 28.2 µM (active).
Take `O=S(=O)(c1ccccc1Cl)N1CCN(C/C=C/c2ccccc2)CC1`: the Potency result was “inactive”.
The same measure for `CCc1cccc2c(C(=O)C(Nc3cccc(CO)c3)c3ccccc3)c[nH]c12` (stereo not given): “inactive”.
For `COc1ccc2c(c1)OCC(C(=O)NCc1cc3cc(OC)ccc3[nH]1)C2` (stereo not given) the value was 25.1 µM (active); for `O=C(Cc1cccc(Cl)c1)N1CCC2(CN[S+](=O)([O-])c3cccnc3O2)C1` (stereo not given), “inactive”.
For `O=C(NC1CC1)c1ccc2c(c1)C1(CCN(CC3CC3)C1)CN2Cc1ccccc1` (stereo not given) the value was 31.6 µM (active); for `Cc1noc(-c2cccn3c(CNC(=O)c4ccco4)nnc23)n1`, 28.2 µM (active).
Regarding `O=c1cc(N2CCOCC2)oc2c(NCc3ccncc3)nccc12`, the Potency was 35.5 µM (active).
The same measure for `COc1ccccc1C(=O)N1CCC2(CCC(=O)N(Cc3ccccc3)CC2)CC1`: “inactive”.
For `Cc1ccc(C)c2c(=O)cc(CN3CCN(CCn4cncn4)CC3)[nH]c12`, the Potency is 25.1 µM (active).
The same measure for `Nc1nc2ccc([N+](=O)[O-])cc2[n+]([O-])n1`: “inactive”.
As for `COc1ccc(-c2noc3ncnc(N4CCC(C(=O)NCCN5CCCCC5)CC4)c23)cc1`, the Potency result was “inactive”.
The same measure for `CCOC(=O)C1CCN(C(=O)c2cccc(S(=O)(=O)N(CC)c3ccccc3)c2)CC1`: “inactive”; for `CCc1ccc(C(=O)C(C)Sc2nc3ccccc3c(=O)n2CCC(=O)OC)cc1` (stereo not given): “inactive”; for `COc1ccc(CN2C[C@H](O)C[C@H]2c2nc(-c3ccc4c(c3)OCO4)no2)c(OC)c1OC`: “inactive”.
For `CSc1ccc(CNC(=O)c2cc3c(N4CCCC4)nc(C)cn3n2)cc1` the value was 28.2 µM (active).
For `NCc1ccccc1-c1cccc(C(F)(F)F)c1` the value was “inactive”; for `CN(C)Cc1cn2c(=O)n(C)cc(-c3cccc(OCc4ccccc4)c3)c2n1`, “inactive”; for `COc1ccc(C(=O)NCc2nnc3cc(-c4nc(C)no4)ccn23)cc1`, 25.1 µM (active).
On to `CCNC(=O)[C@@H]1CCCN1[C@@H](C(=O)NC)c1ccccc1OC`, for which the Potency entry was “inactive”.
For `Cc1cc(-c2cn(C)c(=O)n3cc(COc4ccccc4)nc23)ccn1` the value was “inactive”; for `Cc1cc(C)cc(-c2nnc(SCC(=O)N3CCCC(C)C3)o2)c1` (stereo not given), “inactive”; for `O=C(Cc1ccc(Cl)cc1)NCc1nnc2ccc(-c3ccc(F)cc3)nn12`, 25.1 µM (active).
For `CCOc1ccc(CC(=O)N2C[C@@H](N)C[C@H]2C(=O)NC(C)C)cc1` the value was “inactive”; for `COc1ccc(CNC(=O)c2ccc3oc(C(C)C)nc3c2)cc1`, “inactive”.
